In the library only some 4.6% were active in any assay of this set; here they are far more common.
SKKanGAS inh: S. pyogenes SKKanGAS growth inhibitors in kanamycin, primary screen, streptokinase expression inhibitor project, SKKanGAS strain, BacTiter-Glo luminescence | 6 h | inhibition, % at 7.5 µM | 1.3% of 300,000 active | AID 1662, 2009;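 active means mean replicate score, as percent of positive control median, at least 50; inconclusive means mean below 50 but one replicate at or above 50; inactive means mean and every replicate below 50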;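 further: strain carries kanamycin resistance gene driven by streptokinase promoter and grows in 40 µg/ml kanamycin; loss of luminescence reflects streptokinase promoter inhibition or plain growth inhibition; 0% = median of DMSO wells and 100% = positive control at its reference dose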
tim23-1 inh: growth inhibitors of tim23-1 mutant yeast, primary screen, luminescence, uHTS; S. cerevisiae tim23-1 growth, BacTiter-Glo luminescence, 24 h; inhibition, % at 20 µM; 1.3% of 330,000 active; AID 463212, 2010;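 active means growth inhibition of the mutant yeast at or above 50%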;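 further: temperature-sensitive mutant grown at 25 °C; plate controls were DMSO-treated mutant yeast for no effect and medium wells lacking yeast for full effect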
NLRP3 yeast inh: NALP3 inflammasome inhibitors in reconstituted yeast, primary screen, luminescence, uHTS; Yeast reconstituted NLRP3/ASC/caspase-1, beta-gal luminescence, 24 h; inhibition, % at 10 µM; 0.39% of 330,000 active;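 active means inhibition of 50% or more; inactive means inhibition below 50%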;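 further: plate controls were induced DMSO wells for no effect and uninduced yeast grown without galactose for full effect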
TIM10 inh: growth inhibitors of isogenic TIM10 control yeast, primary screen, counter-screen for tim10-1 yeast inhibitor project, luminescence, uHTS | S. cerevisiae TIM10 strain growth, BacTiter-Glo luminescence, 24 h | inhibition, % at 10 µM | 1.4% of 330,000 active | AID 463195, 2010;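 active means inhibition of 40% or more at the single tested concentration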;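 further: wild-type TIM10 isogenic control strain grown at permissive 25 °C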
tim10-1 inh: growth inhibitors of tim10-1 mutant yeast, primary screen, luminescence, uHTS; S. cerevisiae tim10-1 ts strain growth, BacTiter-Glo, 24 h; inhibition, % at 20 µM; 2.2% of 330,000 active;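 active means inhibition of at least 40%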;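 further: mutant grown at 25 °C; 0% = DMSO wells with yeast and 100% = wells holding no yeast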
TIM10 conf: growth inhibitors of wild-type TIM10 yeast, confirmation, counter-screen for tim10-1 synthetic lethality project, single concentration, luminescence, S. cerevisiae. shares compounds with TIM10 inh. S. cerevisiae tim10 strain growth, BacTiter-Glo luminescence, 24 h. inhibition, % at 10 µM. 63% of 4,600 active. AID 463215, 2010;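 active means inhibition of yeast growth at or above a set limit in either of two replicates at 10 µM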;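 further: this counterscreen used the strain with wild-type TIM10; 0% = yeast with DMSO and 100% = medium wells lacking yeast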
* marks the source's active call; other numbers are inactive results; ? = inconclusive; · = no result given.

SMILES	SKKanGAS inh	tim23-1 inh	NLRP3 yeast inh	TIM10 inh	tim10-1 inh	TIM10 conf
COc1ccccc1C1(CC(=O)N2CCCCC2)CCOC(C(C)C)C1 (centres undefined)	-0.8	33.7	5.0	48.3*	34.8	17.1
O=C(CC1NC(=O)NC1=O)Nc1ccc(Cl)cc1 (centres undefined)	0.8	3.4	15.8	-6.8	-8.6	·
O=C(NCC1CCCO1)C(=O)N/N=C/c1ccc(OCc2ccccc2Cl)cc1 (centres undefined)	3.2	0.4	7.7	4.2	0.3	·
CCCn1nc(C(=O)NNC(=O)CCCOc2ccc(C)cc2)c2ccccc2c1=O	0.0	-8.2	2.8	0.9	1.3	·
O=S(=O)(O)c1cccc2cccc(Nc3ccccc3)c12	10.7	24.6	-7.2	9.4	-5.7	·
N=C1SC(CC(=O)Nc2ccc([N+](=O)[O-])cc2)C(=O)N1c1ccccc1 (centres undefined)	-5.2	5.5	-3.2	57.4*	-8.9	9.4
N/C(=N\OC(=O)c1ccc2ccccc2c1)c1ccccc1Cl	8.3	15.3	25.5	84.2*	35.9	84.6*
Cc1c(Cl)cccc1NC(=S)NCc1ccccc1	27.7	27.8	7.9	46.1*	30.4	20.7
COc1ccc(Oc2nnnn2-c2ccccc2)cc1	-6.8	9.2	10.0	16.0	20.2	·
Cc1cc(C(=O)N2CCCC(C(=O)c3ccc4ccccc4c3)C2)nn1C (centres undefined)	-1.9	1.5	3.9	5.8	7.6	·
CCCc1ccc(Oc2c(-c3ccc(O)c(C)c3O)n[nH]c2C)cc1	95.3*	-296.6	22.7	62.9*	-80.5	73.2*
c1ccc(-c2csc(Nc3ccc4c(c3)OCCO4)n2)cc1	-1.5	31.8	22.9	41.4*	36.8	5.2
O=C(N/N=C\C=C\c1ccco1)c1cc(-c2ccc3ccccc3c2)n[nH]1	22.5	8.2	4.8	51.6*	15.6	39.9*
O=c1[nH]c2ccc(Cl)cc2c(-c2ccccc2)c1SC(=S)N1CCCCC1	66.4*	34.8	33.1	40.4*	31.8	27.1
O=S(=O)(c1cccc(-c2nnc(SCc3nc4ccccc4s3)o2)c1)N1CCOCC1	0.5	3.1	0.8	43.3*	22.4	13.5
N/C(=N\OC(=O)c1ccc2ccccc2c1)c1ccccn1	-3.9	13.0	5.2	44.7*	36.3	51.2*
O=C(/C=C/c1ccc2c(c1)OCO2)NCCSCc1ccc(Cl)cc1Cl	35.4	13.4	25.5	40.5*	37.0	2.8
CCOC(=O)CSc1c(-c2ccc(Cl)cc2)[nH]c2ccccc12	-4.6	26.9	14.2	36.5	25.1	·
CCOC(=O)C1CCN(C(=O)c2ccc3c(c2)NC(=O)/C(=C\c2ccc(C)cc2)S3)CC1	69.0*	46.9	25.3	41.4*	20.9	-4.4
CC(C)CCNC(=O)c1sc2ccc(S(=O)(=O)N3CCCCC3)cc2c1N	-1.2	37.6	12.5	41.5*	29.4	38.2*
O=C(/C(=N/N=C/c1ccc(O)c(O)c1O)c1ccccc1)c1ccccc1	12.0	44.7	1.3	44.6*	12.7	-1.1
CC(C)(C)C1CCC(CN2C(Nc3ccccc3)=NC[C@@H]2Cc2ccccc2)CC1 (some centres undefined)	·	47.4	36.0	48.9*	25.3	52.9*
COc1ccc(C(O)(C2CCCCC2)C(CN2CCOCC2)c2ccccc2)cc1 (centres undefined)	4.8	33.7	5.4	19.4	35.8	·
O=C(Nc1ccc(Cl)cn1)c1ccc(Oc2ccccc2)cc1	4.3	12.3	34.5	74.7*	-5.1	17.4
Cc1ccc(C(=O)NCCOc2ccc(Cl)cc2)cc1	-3.4	32.7	41.2	-10.6	-25.7	·
SMILES	SKKanGAS inh	tim23-1 inh	NLRP3 yeast inh	TIM10 inh	tim10-1 inh	TIM10 conf
N#Cc1cccc(NC(=O)CNc2cccc(S(=O)(=O)N3CCCCC3)c2)c1	-1.1	19.1	-5.0	5.5	16.4	·
CC(C)CCNC(=O)C(c1ccc(O)cc1)N(Cc1ccco1)C(=O)CCC(=O)Nc1nccs1 (centres undefined)	-3.1	-5.4	31.9	1.9	-18.3	·
CCc1ccc(NC(=O)C2CCCN2S(=O)(=O)c2ccc3c(c2)C(C)(C)C(=O)N3C)cc1 (centres undefined)	-0.8	11.4	9.5	2.9	7.3	·
O=C(O)Cn1c(=O)c2c3c(sc2n(Cc2ccc(Cl)cc2Cl)c1=O)CCCC3	30.7	·	·	·	·	·
CCOC(=O)C1(CCCc2ccccc2)CCN(C(=O)c2cnn(CC)c2)CC1	0.9	30.7	9.8	9.3	2.6	·
CCN1C(=O)/C(=C/c2ccc(C)s2)NC1=S	-7.3	30.0	-4.3	41.0*	36.5	-18.1
COC(=O)c1ccccc1S(=O)(=O)N1CCC(C(=O)Nc2ccc(N3CCOCC3)cc2)CC1	·	-5.7	12.6	-2.2	-13.1	·
COc1ccccc1N1CCN(C(=O)c2cc(-c3ccc(C)cc3)on2)CC1	-1.2	47.5	-5.0	40.1*	7.9	35.8*
COc1ccc(CNC(=O)CSc2cccc3cccnc23)cc1	-6.0	-0.4	-5.4	50.9*	13.7	11.9
CC(C(=O)N1CCN(Cc2ccc3c(c2)OCO3)CC1)n1cc([N+](=O)[O-])cn1 (centres undefined)	26.8	9.1	18.4	7.2	-13.4	·
CCN(CC)C(=S)SC1CCCCN(C(=O)c2ccccc2)C1=O (centres undefined)	-6.7	35.9	-15.6	40.0	27.6	21.9
CCCN(C(=O)Cn1ncc2c(=O)oc3ccccc3c21)c1cccc(C)c1	3.7	31.3	-7.0	40.9*	32.8	16.4
CNc1ncc(C(=O)c2ccc(Cl)c(Cl)c2)s1	3.4	47.4	34.8	55.0*	36.7	30.2
Cc1nc2ccc(NS(=O)(=O)c3c(F)cc(F)cc3Br)cc2s1	·	39.0	15.0	11.9	30.1	·
COc1cccc(-c2c(C(=O)N/N=C(\C)c3cccs3)nnn2-c2nonc2N)c1	-1.2	-3.4	-4.3	-5.3	-12.7	·
CCCCN(C)S(=O)(=O)c1ccc(C(=O)Nc2nnc(C3=COCCO3)o2)cc1	8.9	18.3	-8.0	1.5	15.0	·
COc1ccc(NC(=S)NCCc2ccc(Cl)cc2)c(OC)c1	-4.0	46.8	23.3	41.0*	35.6	-34.8
Cc1ccc(NC(=O)COC(=O)Cn2cnc3ccccc32)c(C)c1	·	-7.7	22.6	4.6	-13.8	·

From PubChem
